# Test results reported in PubChem BioAssay (EPA / NIEHS).
# Activity calls are given as the source filed them. Rule for the calls: active = hit-call score of the fitted dose curve at least 0.9, where 1 is the maximum; inactive = score below 0.9.
# Assay: ATG_E_Box_CIS: Attagene CIS-FACTORIAL HepG2 Assay for human Enhancer Box (E-box) (AID 2282936)
# Conditions: HepG2 E-box cis-reporter transcription, actives raise or lower the signal
# Procedure, shortened: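 HepG2 cells transiently transfected with multiplexed cis-element reporter units sensing endogenous transcription factor activity; 24 h compound exposure. Reporter mRNA measured by RT-PCR, 6-FAM primer extension, HpaI digestion and capillary electrophoresis; bidirectional fit versus DMSO.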
SMILES,outcome,AC50
CCCSP(=S)(OCC)Oc1ccc(Cl)cc1Cl (centres undefined),inactive,–
CCC[CH2][Sn]([CH2]CCC)([CH2]CCC)[CH2]CCC,–,14 µM (active)
Cc1cc(Cl)ccc1O,inactive,–
O=[N+]([O-])c1cccc2ccccc12,inactive,–
ClCCCCl,inactive,–
CNC(=O)CSP(=O)(OC)OC,inactive,–
N#Cc1ccccc1N,inactive,–
Cc1ccc2nc3sc(=O)sc3nc2c1,inactive,–
O=C(O)c1cc(I)cc(I)c1I,inactive,–
O=C(NC(=O)c1c(F)cccc1F)Nc1cc(Cl)c(F)c(Cl)c1F,inactive,–
CCN(CCO)CCO,inactive,–
C1CN2CCN1CC2,inactive,–
C=C(C)[C@@H]1CC=C(C=O)CC1,inactive,–
CC1(C)[C@H](/C=C2\CCSC2=O)[C@@H]1C(=O)OCc1coc(Cc2ccccc2)c1,inactive,–
O=c1nc(O)n(Cl)c(=O)n1Cl,inactive,–
[F][Sn]([c]1ccccc1)([c]1ccccc1)[c]1ccccc1,–,0.593 µM (active)
O=C1C[C@@H]2OCC=C3CN4CC[C@]56c7ccccc7N1[C@H]5[C@H]2[C@H]3C[C@H]46,inactive,–
C=CC(=O)NC(C)(C)CC(C)=O,inactive,–
OCCCCO,inactive,–
N#CS,inactive,–

SMILES,outcome,AC50
OC(c1ccc(Cl)cc1)(c1ccc(Cl)cc1)c1cccnc1,inactive,–
O=[N+]([O-])c1ccccc1O,inactive,–
CCOc1cc(C=O)ccc1O,inactive,–
C=CCOC(F)(C(F)(F)F)C(F)(F)F,inactive,–
Cc1cc(Cl)ccc1OC(C)C(=O)O (centres undefined),inactive,–
Brc1ccc(Br)cc1,inactive,–
CNC(=O)N(C)c1nc2ccccc2s1,inactive,–
O=[N+]([O-])c1cc([As](=O)(O)O)ccc1O,inactive,–
Cc1c([N+](=O)[O-])c(C)c([N+](=O)[O-])c(C(C)(C)C)c1[N+](=O)[O-],inactive,–
CCCSP(=S)(OCC)Oc1ccc(SC)cc1 (centres undefined),inactive,–
C#C[C@]1(O)CC[C@H]2[C@@H]3CCC4=CC(=O)CC[C@]4(C)[C@H]3CC[C@@]21C,inactive,–
O=NN1CCCCCCC1,inactive,–
BrCCCCBr,inactive,–
CC(C)CP(=S)(S)CC(C)C,inactive,–
O=c1[nH]c(=O)n(Cl)c(=O)n1Cl,inactive,–
CC(C)=CC1C(C(=O)OCc2cccc(Oc3ccccc3)c2)C1(C)C (centres undefined),inactive,–
CCOP(=S)(OCC)Oc1ccc(Cl)cc1Cl,inactive,–
CCN(CC)C(=O)C(Cl)=C(C)OP(=O)(OC)OC,inactive,–
CC(C)(C1CCC(O)CC1)C1CCC(O)CC1 (centres undefined),inactive,–
